Measured values from PubChem BioAssay AID1159580 (chemical genetic matrix, 2015).
In all, about 5,500 compounds went through this assay and about 2,000 (36%) were called active. Roughly 18% stayed inconclusive and do not appear here. No stated cut-off is given here; in the data, active means normalized growth mostly below about 0.91 (no sharp cut-off); inconclusive means no clear call, values can overlap the other calls; inactive means mostly above about 0.92. The list shows a part of the results.

Test: chemical genetic growth profiling, strain panel (AID 1159580);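 further: tested at 20 µM; growth read once vehicle control cultures reached saturation at 30 °C; 1 = growth at the plate median or of vehicle wells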
Conditions: S. cerevisiae deletion strains, growth OD

Measured: normalized growth

Cc1onc(-c2ccccc2)c1-c1ccc(S(N)(=O)=O)cc1
inactive: locus YAL013W, strain DEP1, stronger effect = lower value 0.995 | locus YAL021C, strain ccr4, stronger effect = lower value 1 | locus YAL026C, strain drs2, stronger effect = lower value 1.02 | locus YAL030W, strain snc1, stronger effect = lower value 1 | locus YBL061C, strain skt5, stronger effect = lower value 1 | locus YBR009C, strain hhf1, stronger effect = lower value 1.01 | locus YBR021W, strain FUR4, stronger effect = lower value 1 | locus YBR023C, strain chs3, stronger effect = lower value 1 | locus YBR171W, strain sec66, stronger effect = lower value 0.984 | locus YBR229C, strain ROT2, stronger effect = lower value 0.999 | locus YBR231C, strain swc5, stronger effect = lower value 1 | locus YBR279W, strain paf1, stronger effect = lower value 1 | locus YCL011C, strain gbp2, stronger effect = lower value 0.989 | locus YCL016C, strain dcc1, stronger effect = lower value 1.02 | locus YCL029C, strain bik1, stronger effect = lower value 0.995 | locus YCL061C, strain MRC1, stronger effect = lower value 0.993 | locus YCL069W, strain vba3, stronger effect = lower value 0.995 | locus YCR088W, strain abp1, stronger effect = lower value 0.996 | locus YDL005C, strain med2, stronger effect = lower value 0.996 | locus YDL035C, strain GPR1, stronger effect = lower value 1 | locus YDL040C, strain nat1, stronger effect = lower value 1 | locus YDL074C, strain BRE1, stronger effect = lower value 0.999 | locus YDL101C, strain DUN1, stronger effect = lower value 1 | locus YDL134C, strain PPH21, stronger effect = lower value 1.01 | locus YDL185W, strain tfp1, stronger effect = lower value 0.988 | locus YDL192W, strain arf1, stronger effect = lower value 0.997 | locus YDR001C, strain nth1, stronger effect = lower value 1.01 | locus YDR069C, strain doa4, stronger effect = lower value 1 | locus YDR101C, strain arx1, stronger effect = lower value 0.997 | locus YDR137W, strain rgp1, stronger effect = lower value 1.01 | locus YDR150W, strain NUM1, stronger effect = lower value 1.02 | locus YDR159W, strain sac3, stronger effect = lower value 1.01 | locus YDR162C, strain NBP2, stronger effect = lower value 0.993 | locus YDR195W, strain ref2 0.963 | locus YDR297W, strain sur2, stronger effect = lower value 1 | locus YDR318W, strain mcm21, stronger effect = lower value 0.998 | locus YDR334W, strain swr1, stronger effect = lower value 1.02 | locus YDR335W, strain msn5, stronger effect = lower value 0.997 | locus YDR388W, stronger effect = lower value 0.997 | locus YDR392W, strain spt3, stronger effect = lower value 1.01 | locus YDR502C, strain sam2, stronger effect = lower value 0.99 | locus YEL003W, strain gim4, stronger effect = lower value 1 | locus YEL037C, strain rad23, stronger effect = lower value 1 | locus YEL061C, strain CIN8 (second series), stronger effect = lower value 1.02 | locus YEL061C, strain CIN8, stronger effect = lower value 0.992 | locus YER015W, strain faa2, stronger effect = lower value 0.997 | locus YER016W, strain bim1, stronger effect = lower value 1.01 | locus YER110C, stronger effect = lower value 0.997 | locus YER111C, strain swi4, stronger effect = lower value 0.996 | locus YER155C, strain BEM2 (second series), stronger effect = lower value 1.01 | locus YER155C, strain BEM2, stronger effect = lower value 0.988 | locus YER167W, strain BCK2, stronger effect = lower value 1 | locus YFR010W, strain ubp6, stronger effect = lower value 0.999 | locus YGL078C, strain dbp3, stronger effect = lower value 0.995 | locus YGL086W, strain mad1, stronger effect = lower value 0.988 | locus YGL167C, strain pmr1, stronger effect = lower value 1.02 | locus YGL173C, strain kem1, stronger effect = lower value 1.01 | locus YGL227W, strain vid30, stronger effect = lower value 0.991 | locus YGL240W, strain doc1, stronger effect = lower value 1.01 | locus YGL248W, strain PDE1, stronger effect = lower value 1 | locus YGL253W, strain hxk2, stronger effect = lower value 0.999 | locus YGR078C, strain PAC10, stronger effect = lower value 0.989 | locus YGR135W, strain pre9, stronger effect = lower value 0.995 | locus YGR229C, strain SMI1, stronger effect = lower value 0.994 | locus YGR252W, strain gcn5, stronger effect = lower value 0.985 | locus YHR013C, strain ard1, stronger effect = lower value 1.01 | locus YHR027C, strain rpn1, stronger effect = lower value 1 | locus YHR030C, strain SLT2, stronger effect = lower value 1.01 | locus YHR079C, strain IRE1 (second series), stronger effect = lower value 0.998 | locus YHR094C, strain hxt1, stronger effect = lower value 0.995 | locus YHR129C, strain ARP1, stronger effect = lower value 1 | locus YHR142W, strain chs7, stronger effect = lower value 0.989 | locus YHR200W, strain rpn10, stronger effect = lower value 1 | locus YIL066C, strain RNR3, stronger effect = lower value 0.983 | locus YIL073C, strain SPO22, stronger effect = lower value 1.03 | locus YIL125W, strain kgd1, stronger effect = lower value 0.99 | locus YIR030C, strain dcg1, stronger effect = lower value 1 | locus YJL092W, strain hpr5, stronger effect = lower value 0.995 | locus YJL095W, strain BCK1 (second series), stronger effect = lower value 1.01 | locus YJL095W, strain BCK1, stronger effect = lower value 1.02 | locus YJL115W, strain asf1, stronger effect = lower value 0.998 | locus YJL129C, strain trk1, stronger effect = lower value 0.972 | locus YJL134W, strain LCB3, stronger effect = lower value 1 | locus YJL154C, strain vps35, stronger effect = lower value 1.01 | locus YJL164C, strain tpk1, stronger effect = lower value 1.01 | locus YJL166W, strain qcr8, stronger effect = lower value 1 | locus YJL168C, strain set2, stronger effect = lower value 0.998 | locus YJL187C, strain SWE1 (second series), stronger effect = lower value 1 | locus YJL187C, strain SWE1, stronger effect = lower value 0.996
